Compound activity deposited in PubChem by National Center for Advancing Translational Sciences (NCATS).
DRD3 agonist: qHTS of D3 Dopamine Receptor Agonist: qHTS. D(3) dopamine receptor (Homo sapiens), P35462. D3R DiscoveRx beta-arrestin cells, luminescence, 90 min. max activation, %. actives 0.58% (n = 410,000). AID 652048, 2013; in the data active means max activation above about 30%; further: 0% is about no effect
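Cells at 1500/well, incubated overnight, then treated with pinned compounds (dopamine as control) for 90 min at 37 degrees C. DiscoveRx reagent added for 30 - 60 minutes at room temperature; luminescence read.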
D1 ag: Allosteric Agonists of the Human D1 Dopamine Receptor: qHTS; D(1A) dopamine receptor (Homo sapiens), P21728; HEK293 T-REx D1 cells, calcium flux, agonist mode; activation, % at 2 µM; actives 1% (n = 360,000); AID 504660, 2011; in the data active means activation above about 30%; further: 0% is about no effect
Target sequence (P21728 whole entry, looked up): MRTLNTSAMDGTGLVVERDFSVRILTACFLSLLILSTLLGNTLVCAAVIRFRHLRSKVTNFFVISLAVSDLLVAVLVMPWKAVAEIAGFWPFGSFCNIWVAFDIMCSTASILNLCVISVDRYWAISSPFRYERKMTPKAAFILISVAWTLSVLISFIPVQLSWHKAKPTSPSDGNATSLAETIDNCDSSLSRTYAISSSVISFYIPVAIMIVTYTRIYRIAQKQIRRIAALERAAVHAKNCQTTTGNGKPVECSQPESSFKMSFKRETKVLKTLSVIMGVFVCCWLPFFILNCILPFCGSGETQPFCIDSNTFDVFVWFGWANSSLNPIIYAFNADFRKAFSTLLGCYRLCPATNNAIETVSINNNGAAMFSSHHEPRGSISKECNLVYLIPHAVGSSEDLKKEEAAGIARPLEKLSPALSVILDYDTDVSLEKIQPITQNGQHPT
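Agonism was scored from calcium flux recorded over 180 s (1 read/s) after pintool compound addition, following a 10-cycle baseline. Cells were inducible force-coupled HEK293 TREx D1, plated overnight at 30 C and loaded with no-wash calcium dye.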
D1 PAM: Potentiators of Human D1 Dopamine Receptor: qHTS. D(1A) dopamine receptor (Homo sapiens), P21728. HEK293 TREx D1 cells, calcium flux, dopamine EC20 potentiation. potentiation, % at 10 µM. actives 0.036% (n = 360,000). AID 504651, 2011; in the data active means potentiation above about 30%; further: 0% is about no effect
DRD3 antagonist: qHTS of D3 Dopamine Receptor Antagonist: qHTS | D(3) dopamine receptor (Homo sapiens), P35462 | D3R cells, DiscoveRx beta-arrestin luminescence, antagonist mode; active compounds read low | max response, negative = inhibition, % | actives 2.5% (n = 360,000) | AID 652054, 2013; in the data active means max response below about -50%; further: on the % scale 0 is the no-effect control and ±100 the full control effect
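Cells plated overnight at 1500 cells/well, then exposed to library compounds with dopamine controls for 90 minutes at 37 degrees C. DiscoveRx reagent added for 30–60 minutes at room temperature; luminescence read, quantitative HTS format.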
D1 antag: Antagonist of Human D 1 Dopamine Receptor: qHTS | HEK293 TREx D1 cells, calcium flux, dopamine EC80; active compounds read low | D(1A) dopamine receptor (Homo sapiens), P21728 | actives 3.2% (n = 360,000) | activity change, negative = inhibition, % at 10 µM; in the data active means activity change below about -30%; further: on the % scale 0 is the no-effect control and ±100 the full control effect
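Inducible Hek293 Trex D1 cells (tetracycline, overnight, 30 C). Calcium dye 30–90 min RT. Antagonist mode: EC80 dopamine added after 180 s compound read.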
The depositor's hits bear a star. Compounds with a hit are over-represented: about 6.1% of the library has one in this group of screens.

For COc1ccc(NC(=O)C2=C(C)Nc3ncnn3C2c2ccc(C)o2)cc1 (centres undefined) the results were DRD3 agonist 1, D1 ag 1, D1 PAM 5 and D1 antag 2.
CCc1ccc(NC(=O)NCC2CCN(Cc3cccc(Cl)c3)CC2)cc1 was read as DRD3 agonist -4, D1 ag 36*, D1 PAM -10, DRD3 antagonist -52* and D1 antag -37*.
N=C1C(c2ccccc2)=C(O)CN1CCCO was read as DRD3 agonist 2, D1 ag 1, D1 PAM 0, DRD3 antagonist 1 and D1 antag -18.
For N#Cc1ccccc1OCC(=O)NC(=O)NC1CCS(=O)(=O)C1 (centres undefined) the results were DRD3 agonist 1, D1 ag 3, D1 PAM 0, DRD3 antagonist 5 and D1 antag 5.
CCc1cccc(NC(=O)CCCSc2nc3ccccc3[nH]2)c1 was read as DRD3 agonist 4, D1 ag 13, D1 PAM -6, DRD3 antagonist 3 and D1 antag -36*.
`N#Cc1cc([N+](=O)[O-])ccc1N1CCN(c2ccccc2O)CC1` gave DRD3 agonist 0, D1 ag 24, D1 PAM -13, DRD3 antagonist -17 and D1 antag -30*.
Screening COc1cccc(N2CCN(c3ncnc4c3c(-c3ccccc3)cn4-c3ccc(F)cc3)CC2)c1 returned DRD3 agonist -2, D1 ag 1, D1 PAM -1 and D1 antag 14.
`CN(CCOc1ccccc1)Cc1ccccc1` gave DRD3 agonist -1 and DRD3 antagonist -117*.
Screening CCOc1ccccc1NC(=O)C1CCN(S(=O)(=O)c2c(C)noc2/C=C/c2ccco2)CC1 returned DRD3 agonist -9, D1 ag 1, D1 PAM 8 and D1 antag -3.
Cc1cccc(N2CCN(CC(O)COc3ccccc3)CC2)c1 (centres undefined) was read as DRD3 agonist -10 and DRD3 antagonist -71*.
For CC(/C=N/n1c(-c2ccc(Cl)cc2)n[nH]c1=S)=C\c1ccco1 the results were DRD3 agonist 3, D1 ag 1, D1 PAM 10, DRD3 antagonist -15 and D1 antag 6.
`COc1ccc(CNC(=O)Cc2csc(Nc3nc(=S)[nH]c4ccccc34)n2)cc1` gave DRD3 agonist -3, D1 ag 3, D1 PAM -5, DRD3 antagonist inconclusive and D1 antag -12.
c1ccc2c(OCCCCN3CCCC3)cccc2c1 was read as DRD3 agonist -1, D1 ag 11, D1 PAM -6, DRD3 antagonist inconclusive and D1 antag 4.
Screening COc1ccccc1C(NC(=O)C1CCN(CCOc2ccc(Cl)cc2)CC1)c1ccccn1 (centres undefined) returned DRD3 agonist -8 and DRD3 antagonist -78*.
COc1ccc(NC(=O)c2nc[nH]c2C(=O)NCc2ccccc2)cc1 was read as DRD3 agonist 57*, D1 ag 2, D1 PAM 2, DRD3 antagonist -3 and D1 antag -4.
CCCCCCC(=O)N(O)C1CC(=O)N(Cc2ccccc2)C1=O (centres undefined) was read as DRD3 agonist -1, D1 ag -1, D1 PAM -5, DRD3 antagonist -5 and D1 antag -10.
For CC1CCCN(CCOc2ccc3ccccc3c2Br)C1 (centres undefined) the results were DRD3 agonist -17, D1 ag -1, D1 PAM -5 and DRD3 antagonist -96*.
`OC(COc1ccc(Cl)cc1Cl)CN1CCc2ccccc2C1` (centres undefined) gave DRD3 agonist -11, D1 ag 7, D1 PAM -6, DRD3 antagonist -103* and D1 antag -1.
For O=C1CSc2ccc(S(=O)(=O)NCc3ccc(F)cc3)cc2N1 the results were DRD3 agonist -1, D1 ag 5, D1 PAM -8, DRD3 antagonist 26 and D1 antag -1.
Screening Cc1nc2cc(-c3cccc(F)c3)nn2c(C)c1CCC(=O)NC(C)CCc1ccco1 (centres undefined) returned DRD3 agonist -2, D1 ag 5, DRD3 antagonist -22 and D1 antag -35*.
Screening O=C(Cn1c(=O)n(Cc2ccco2)c(=O)c2sc3ccccc3c21)Nc1ccccc1C(F)(F)F returned DRD3 agonist -7, D1 ag 2, D1 PAM -3 and D1 antag 5.
Screening COc1cc(/C=C(\C#N)c2nc3ccccc3n2C)cc(OC)c1O returned DRD3 agonist 2, D1 ag 64*, D1 PAM -4, DRD3 antagonist -2 and D1 antag 1.
For COc1cc2c(cc1Cl)/C(=C\CCN(C)C)c1ccccc1S2 the results were DRD3 agonist -58, D1 ag 14, D1 PAM -5, DRD3 antagonist -92* and D1 antag -41*.
NC(=O)NC(=O)CC1S/C(=N/N=C2\CSC(=O)N2)NC1=O (centres undefined) was read as DRD3 agonist -4, D1 ag 0, D1 PAM 3, DRD3 antagonist -6 and D1 antag 2.
For COc1cccc(OC)c1OCCCNC1CCCC1 the results were DRD3 agonist -23, D1 ag 3, D1 PAM -2, DRD3 antagonist -55* and D1 antag 17.
For CCOc1cc(/C=C/C(=O)c2ccc(OC)c(CN3CCOCC3)c2)cc(Br)c1O the results were DRD3 agonist 1, D1 ag 41*, D1 PAM -5, DRD3 antagonist -20 and D1 antag -1.
For CCc1ccc2[nH]c(=O)c(C(c3nnnn3CC3CCCO3)N3CCCc4ccccc43)cc2c1 (centres undefined) the results were DRD3 agonist 38*, D1 ag 1, D1 PAM 9, DRD3 antagonist 8 and D1 antag 3.
COc1cc(OC)c2c(-c3ccccc3)cc(=O)oc2c1C(CCN1CCCC(C)C1)c1ccc(N(C)C)cc1 (centres undefined) was read as DRD3 agonist -42, D1 ag 22, D1 PAM -8, DRD3 antagonist inconclusive and D1 antag 1.
For CC(C)(C)C1CC=C2C(C#N)=C(N)C(C#N)(C#N)C(c3cccs3)C2C1 (centres undefined) the results were D1 ag 2, D1 PAM 11 and D1 antag -6.
`Cc1ccc2[nH]c(CN3CCC(CO)(CC4CCCCO4)CC3)c(C)c2c1` (centres undefined) gave DRD3 agonist -24, D1 ag 4, D1 PAM 2, DRD3 antagonist -61* and D1 antag 6.
CN(C(=O)COC(=O)c1ccccc1OCc1ccc(F)cc1)C1CCS(=O)(=O)C1 (centres undefined) was read as DRD3 agonist 3, D1 ag -1, D1 PAM -6, DRD3 antagonist 5 and D1 antag -31*.
